The text below walks through data of PubChem BioAssay (NCI).

This is part of a sample that, as a whole, favours compounds with a hit. Of some 83,000 tested, about 20% had one in any assay.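 The test compound was applied at a single concentration to cells in 96-well plates for 48 hours, and percent growth was recorded.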 A number with no mark means an inactive call. Active and inactive are the calls of the source. How the source made its calls: active means growth percent below 10; inactive means the rest.

Holding throughout (test): NCI-60 one-dose screen, 48 h (100 = growth as untreated, 0 = no growth, -100 = all killed)
Holding throughout (settings): 10 µM unless noted

Experiment [1] relates to T-47D breast.
Experiment [2] relates to BT-549 breast.
Experiment [3] deals with MDA-MB-435 melanoma.
In experiment [4] the test system is SW-620 colon.
Experiment [5] relates to MCF7 breast.
In experiment [6] the test system is HCT-116 colon.
Experiment [7] has as its system HCC-2998 colon.
Experiment [8] has as its system KM12 colon.

As for `C[C@]12CCc3nc(Nc4cccc(O)c4)sc3C1=CC[C@@H]1[C@@H]2CC[C@]2(C)/C(=N\NC(N)=S)CC[C@@H]12`, the growth was 19.5% in experiment [1]; 7.62% (active) in experiment [2]; 5.53% (active) in experiment [3]; -50% (active) in experiment [4]; -39.3% (active) in experiment [5]; -61.8% (active) in experiment [6]. The growth was 65.3% in experiment [7] and 13.5% in experiment [8].
Regarding `Nc1ncc(C#Cc2cncc(NC(=O)c3cccc(C(F)(F)F)c3)c2)c2cccnc12`, the growth was 76.3% in experiment [1]; 63.1% in experiment [2]; 22.9% in experiment [3]; 49.3% in experiment [4]; 4.41% (active) in experiment [5]; 21.8% in experiment [6]. Moreover, the growth in experiment [7] is 47.1%; in experiment [8], 19%.
`Cc1nn(-c2ccccc2)c(N2CCOCC2)c1/C=N/N=c1\sc2ccccc2n1C`: the growth was 51.7% in experiment [1]; 81.5% in experiment [2]; 92.1% in experiment [3]; 82.7% in experiment [4]; 68.5% in experiment [5]; 49.6% in experiment [6]. Further, the growth is 106% in experiment [7] and 81.4% in experiment [8].
Take `c1ccc(-c2nnc(Nc3ccc4c(c3)OCCO4)o2)c(NCc2ccncc2)c1`: the growth in experiment [1] was 52.7%; in experiment [2] it was -15.1% (active); in experiment [3] it was -34.6% (active); in experiment [4] it was 27.9%; in experiment [5], 20%; in experiment [6], 4.92% (active). Further, the growth in experiment [7] is -22.3% (active); in experiment [8] it was -38.3% (active).
Regarding `COC(=O)N[C@H]1CCc2cc(OC)c(OC)c(OC)c2-c2ccc(SC)c(=O)cc21`, the growth in experiment [1] is 50.2%; in experiment [2], -4.09% (active); in experiment [3], -29.5% (active); in experiment [4] it was 16.9%; in experiment [5], 14.7%; in experiment [6] it was 5.32% (active). For the same molecule, the growth in experiment [7] was 6.51% (active); in experiment [8], 1.21% (active).
As for `COc1ccc(/C=C(/c2ccccc2)[N+](=O)[O-])cc1`, the growth in experiment [1] was -64.5% (active); in experiment [2], -18.7% (active); in experiment [3] it was -35.6% (active); in experiment [4], -57.6% (active); in experiment [5], -31.3% (active); in experiment [6], -71.6% (active). Further, the growth is -80.7% (active) in experiment [7] and -36.2% (active) in experiment [8].
Consider `COc1ccc2c(/C=C3/C(=O)NC(=S)NC3C)cc(=O)oc2c1` (centres undefined), for which the growth was 88% in experiment [1]; 103% in experiment [2]; 102% in experiment [3]; 103% in experiment [4]; 90.1% in experiment [5]; 95.6% in experiment [6]. In addition, the values for the growth in experiment [7] and in experiment [8] were 96% and 99.7%, respectively.
For `Fc1ccc(-n2cc(COc3ncnc4sc5c(c34)CCCC5)nn2)cc1Cl`, the growth was 95.1% in experiment [1]; 103% in experiment [2]; 99% in experiment [3]; 101% in experiment [4]; 95% in experiment [5]; 101% in experiment [6]. Moreover, the growth is 114% in experiment [7] and 105% in experiment [8].
For `N/C(=N\N=C\c1cc2ccccc2s1)N/N=C/c1cc2ccccc2s1`, the growth is 95.5% in experiment [1]; 78.5% in experiment [2]; 106% in experiment [3]; 103% in experiment [4]; 82.7% in experiment [5]; -69.7% (active) in experiment [6]. The growth in experiment [7] and in experiment [8] was 103% each time.
With `Cc1[nH]n(C(=O)c2ccncc2)c(=O)c1N=Nc1ccc(F)c(Cl)c1`, the growth in experiment [1] was 99.7%; in experiment [2], 103%; in experiment [3], 112%; in experiment [4] it was 99.8%; in experiment [5], 92.1%; in experiment [6] it was 103%. Also, the figures for the growth in experiment [7] and in experiment [8] were 110% and 105%, respectively.
`COc1cc(OC)cc(C2C3=C(COC3=O)Nc3cc(OC)ccc32)c1` (centres undefined): the growth is 68.8% in experiment [1]; -2.09% (active) in experiment [2]; -30% (active) in experiment [3]; 26.6% in experiment [4]; 15.7% in experiment [5]; 1.55% (active) in experiment [6]. The results for the growth in experiment [7] and in experiment [8] were 1.15% (active) and -3.49% (active), respectively.
In the case of `CC(=O)[C@@H]1CC[C@]2(C(N)=O)CC[C@]3(C)[C@H](CC[C@@H]4[C@@]5(C)CCC(=O)C(C)(C)[C@@H]5CC[C@]43C)[C@@H]12`, the growth was 80.2% in experiment [1]; 93.3% in experiment [2]; 99.9% in experiment [3]; 110% in experiment [4]; 89.9% in experiment [5]; 90.4% in experiment [6]. For the same molecule, the growth is 107% in experiment [7] and 100% in experiment [8].
Regarding `Cc1ccc(O)c(C(=O)O)c1`, the growth in experiment [1] is 106%; in experiment [2], 111%; in experiment [3], 111%; in experiment [4], 104%; in experiment [5] it was 104%; in experiment [6], 108%. In addition, the results for the growth in experiment [7] and in experiment [8] were 110% and 108%, respectively.
On to `CC1(C)NCCC[C@]2(C)[C@H]3CC=C4[C@@H]5C[C@@](C)(CO)CC[C@]5(C)CC[C@@]4(C)[C@]3(C)CC[C@@H]12`, for which the growth was 57.7% in experiment [1]; 78.5% in experiment [2]; 51.5% in experiment [3]; 74.1% in experiment [4]; 40.7% in experiment [5]; 21% in experiment [6]. Moreover, the growth in experiment [7] was 60.5%; in experiment [8] it was 52.8%.
For `CCCC1C(C(=O)OCC)=C(N)Oc2cc(O)ccc21` (centres undefined), the growth in experiment [1] is 88.8%; in experiment [2], 94%; in experiment [3], 90.6%; in experiment [4], 97.1%; in experiment [5], 103%; in experiment [6], 88.3%. For the same molecule, the growth is 105% in experiment [7] and 98.2% in experiment [8].
For `O=C1NC(=O)C(=Cc2cn(Cc3ccccn3)c3ccccc23)C(=O)N1`, the growth in experiment [1] was 100%; in experiment [2], 98.8%; in experiment [3], 101%; in experiment [4] it was 105%; in experiment [5] it was 87.6%; in experiment [6] it was 100%. Further, the growth in experiment [7] was 105%; in experiment [8], 106%.
For `CNC(=O)NCC1OC(n2cnc3c(NC(=O)Nc4ccccc4)ncnc32)C(O[Si](C)(C)C(C)(C)C)C1O[Si](C)(C)C(C)(C)C` (centres undefined), the growth in experiment [1] was 13.6%; in experiment [2], 39.7%; in experiment [3], 25.9%; in experiment [4], 36.4%; in experiment [5] it was 0.294% (active); in experiment [6] it was 0.332% (active). In addition, the values for the growth in experiment [7] and in experiment [8] were -1.37% (active) and -3.66% (active), respectively.
Take `ClCC1(Cn2cnc3c(Cl)nc(Cl)nc32)COC1`: the growth was 72% in experiment [1]; 108% in experiment [2]; 87.6% in experiment [3]; 66.3% in experiment [4]; 76.1% in experiment [5]; 13.7% in experiment [6]. For the same molecule, the growth is -6.15% (active) in experiment [7] and 97.5% in experiment [8].
On to `COc1ccc(C(O)c2cc3c(N)c(C(=O)Nc4ccc(Cl)cc4)sc3nc2C)cc1` (centres undefined), for which the growth in experiment [1] is 37.4%; in experiment [2], 66.4%; in experiment [3] it was -52.5% (active); in experiment [4] it was 27.1%; in experiment [5], 16.6%; in experiment [6], 21.7%. Besides, the growth in experiment [7] was 23%; in experiment [8] it was 9.89% (active).
Consider `N#CSCC1CC(O)(c2ccccc2)C(c2ccccc2)C(c2ccc(F)cc2)O1` (centres undefined), for which the growth was 9.18% (active) in experiment [1]; 5.69% (active) in experiment [2]; -0.166% (active) in experiment [3]; -1.6% (active) in experiment [4]; 5.64% (active) in experiment [5]; -63.9% (active) in experiment [6]. For the same molecule, the growth was 74.8% in experiment [7] and 4.67% (active) in experiment [8].
As for `COc1ccc(/C=C/c2n[nH]c3ccc(N4CCOC4=O)cc23)cc1`, the growth in experiment [1] is 17.6%; in experiment [2], 16.1%; in experiment [3], 44.4%; in experiment [4], 1.51% (active); in experiment [5] it was 2.37% (active); in experiment [6] it was 8.08% (active). For the same molecule, the growth in experiment [7] is 31.5%; in experiment [8] it was 8.51% (active).
Regarding `Cc1ccc(C2CC(c3cccc(Nc4ccncc4)c3)=NN2c2cc(Cl)cc(Cl)c2)cc1` (centres undefined), the growth in experiment [1] was 80.3%; in experiment [2] it was 101%; in experiment [3] it was -63.2% (active); in experiment [4], -58% (active); in experiment [5], -45.1% (active); in experiment [6] it was -78.1% (active). For the same molecule, the results for the growth in experiment [7] and in experiment [8] were -77.7% (active) and -67.5% (active), respectively.
For `CN(C)c1ccc(-c2c(C#N)c(N)n3nc(N)c(C#N)c3c2C#N)cc1`, the growth was 59.5% in experiment [1]; 69.1% in experiment [2]; 97% in experiment [3]; 112% in experiment [4]; 99.3% in experiment [5]; 99.3% in experiment [6]. Also, the growth in experiment [7] was 83.6%; in experiment [8] it was 75.4%.
As to `CCCCCCC/C=C/[C@H]1O[C@]2(O)C(=O)C=C3C[C@@H](O[C@@H]4O[C@H](CO)[C@@H](O)C(O)[C@@H]4O)C[C@@H]3[C@H]2C=C1C` (some centres undefined), the growth in experiment [1] was -9.2% (active); in experiment [2], -18.6% (active); in experiment [3], -19.9% (active); in experiment [4], -28.5% (active); in experiment [5], 8.66% (active); in experiment [6] it was -45.9% (active). For the same molecule, the growth is 32.8% in experiment [7] and 15.5% in experiment [8].
On to `CCN1C(=O)/C(=c2\sc3n(c2=O)NC2C(N=3)N(CC)C(=O)N2CC)c2ccccc21` (centres undefined), for which the growth was 36.3% in experiment [1]; 58.8% in experiment [2]; -38.6% (active) in experiment [3]; 39.5% in experiment [4]; 37.2% in experiment [5]; 12.9% in experiment [6]. The figures for the growth in experiment [7] and in experiment [8] were 58.9% and 20.1%, respectively.
Take `COc1ccc(CNC(=O)COc2ccc(/C=N/Nc3nc4ccccc4s3)cc2)cc1`: the growth in experiment [1] is 14.7%; in experiment [2], 12.9%; in experiment [3], 7.82% (active); in experiment [4], 38.6%; in experiment [5], 42.1%; in experiment [6], 10.6%. Besides, the growth in experiment [7] is 53.5%; in experiment [8], 1.51% (active).
For `COc1ccccc1/C=C1\COc2ccc(-c3ccccc3)cc2C1=O`, the growth in experiment [1] was 14%; in experiment [2], 12%; in experiment [3], -45% (active); in experiment [4] it was 16.8%; in experiment [5], -9.07% (active); in experiment [6] it was 5.64% (active). Moreover, the figures for the growth in experiment [7] and in experiment [8] were 51.6% and -32% (active), respectively.
Turning to `C(=C\c1n(Cc2ccc3ccccc3c2)c(-c2ccccc2)c(-c2ccccc2)[n+]1Cc1ccc2ccccc2c1)/c1ccccc1`, the growth in experiment [1] is -74.8% (active); in experiment [2], -83.2% (active); in experiment [3], -92% (active); in experiment [4], -86.9% (active); in experiment [5], -64.1% (active); in experiment [6], -80.9% (active). Further, the growth in experiment [7] is -91.4% (active); in experiment [8] it was -83.5% (active).
